Among the data in PubChem BioAssay (Tox21) are Potency and activity change values, retold here.

The structures appear in SMILES notation. Active and inactive are the calls of the source. A call without a number means that no potency is given here. Calls come from the whole dose curve.
Potency is the fitted concentration of half-maximal effect.

Sequence of Gonadotropin-releasing hormone receptor (Homo sapiens) (P30968 whole entry, looked up): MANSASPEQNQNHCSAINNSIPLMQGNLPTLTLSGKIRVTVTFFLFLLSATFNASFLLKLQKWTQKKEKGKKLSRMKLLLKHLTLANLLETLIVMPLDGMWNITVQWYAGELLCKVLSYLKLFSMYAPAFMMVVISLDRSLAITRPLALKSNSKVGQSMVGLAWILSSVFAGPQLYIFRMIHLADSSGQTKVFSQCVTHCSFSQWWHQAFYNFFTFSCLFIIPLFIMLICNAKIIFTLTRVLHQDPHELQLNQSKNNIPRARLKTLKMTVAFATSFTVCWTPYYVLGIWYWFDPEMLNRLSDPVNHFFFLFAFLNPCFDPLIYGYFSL

The assay has as its target Gonadotropin-releasing hormone receptor (Homo sapiens) (UniProt P30968). As to the kind of experiment: Human gonadotropin-releasing hormone receptor (GnRHR) small molecule agonists, calcium flux assay in GnRHR-HEK293 cells (AID 1920063). Note: nearly all actives have a fitted effect of over 35% in size. As to conditions: calcium flux fluorescence, agonist mode; series mostly up to 57.6 µM. The gist of the method:
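Calcium flux, agonist mode, human GnRHR stably integrated in HEK293; dye 1 h at 37 C before compound; Ex/Em=480/540 kinetic read, 3 min; 15 concentrations, triplicate.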
Turning to `CN=C(NC#N)Nc1ccc(C2=NNC(=O)CC2C)cc1` (stereo not given), the Potency entry was “inactive”. The same measure, in the same setting: for `CCN(CC)CCOC(=O)C(Cc1cccc2ccccc12)CC1CCCO1` (stereo not given) the value was “inactive”; for `O=c1[nH]cnc2ccccc12`, “inactive”. For the compound `CCCCCCCCCCOc1cc2c(=O)c(C(=O)OCC)c[nH]c2cc1OCC`, the activity change is 0.343% [at 5.22 µM, stronger effect = higher value] (inactive). Consider `CCC(=O)CC(C)CC` (stereo not given), for which the activity change is -1.45% [at 0.217 µM, stronger effect = higher value] (inactive). `CCCCOCCOC(=O)COc1ccc(Cl)cc1Cl`: the Potency entry was “inactive”. In the case of `CC(=O)CC(=O)OC(C)(C)C`, the Potency entry was “inactive”. In the case of `CC(COC(C)(C)C)OCCCO` (stereo not given), the Potency result was “inactive”.

As for `CCCC1CCCC(=O)O1` (stereo not given), the Potency entry was “inactive”. On to `CCCCCCCCCOC(=O)c1ccccc1C(=O)OCCCCCCCCC`, for which the Potency entry is “inactive”. On to `N#CC1(N)CCCCC1`, for which the Potency result was “inactive”. The same measure, in the same setting: for `Cc1ccc(-n2nc(C(C)(C)C)cc2NC(=O)Nc2ccc(OCCN3CCOCC3)c3ccccc23)cc1` the value was “inactive”; for `CCN(CCCCOC(=O)c1ccc(OC)c(OC)c1)C(C)Cc1ccc(OC)cc1` (stereo not given), “inactive”; for `C=COCC(C)C`, “inactive”. Take `C/C=C/C(=O)OCC(C)C`: the Potency entry was “inactive”. Turning to `N#CSc1ccc(N)c([N+](=O)[O-])c1`, the Potency entry is “inactive”. In the case of `C=C(C)C(=O)OCCCCCCCCCCOC(=O)C(=C)C`, the Potency result was “inactive”. As to `Cc1ccc(C(=O)Oc2ccc(C(O)CNC(C)(C)C)cc2OC(=O)c2ccc(C)cc2)cc1` (stereo not given), the Potency was 0.0535 µM (active).

Consider `C/C=C/C(=O)Oc1c(CCCCCC(C)C)cc([N+](=O)[O-])cc1[N+](=O)[O-]`, for which the Potency is 38.9 µM (active).

In the case of `O=C(CCCCCCCCc1cccnc1)N1CCC(C=C(c2ccccc2)c2ccccc2)CC1`, the Potency result is “inactive”.

Turning to `O=C1CCCN1CCO`, the Potency entry was “inactive”. As for `N=C(N)c1ccc(OCCCOc2ccc(C(=N)N)cc2)cc1`, the Potency entry is “inactive”. With `COCCCCCCCCOCCC[Si](C)(O[Si](C)(C)C)O[Si](C)(C)C`, the Potency result is “inactive”. For `CCOC(=N)CC(=O)OCC`, the Potency entry was “inactive”. `Oc1ccc2c(c1)CCC2`: the Potency result is “inactive”. With `CC(C)(C)c1nnc(NS(=O)(=O)c2ccccc2)s1`, the Potency entry was “inactive”. For `CCCCc1nc2cccnc2n1Cc1ccc(-c2ccccc2-c2nnn[nH]2)cc1`, the Potency entry is “inactive”. `O=C(O)Cc1csc(-c2ccc(Cl)cc2)n1`: the Potency entry was “inactive”. On the same count and under the same terms, for `CCOC(=O)Nc1ccc(NCc2ccc(F)cc2)nc1N` the value was “inactive”; for `CC(Cl)C(Cl)Cl` (stereo not given), “inactive”.

As for `O=C(O)C[C@H](O)C[C@H](O)/C=C/c1c(C2CC2)nc2ccccc2c1-c1ccc(F)cc1`, the activity change is -1.52% [at 11.8 µM, stronger effect = higher value] (inactive).

For `CC(=O)Nc1cccc(C)c1`, the Potency entry is “inactive”. For `CCCCCCc1ccc(N)cc1`, the Potency entry was “inactive”.

Take `O=C=Nc1cccc(C(F)(F)F)c1`: the Potency result is “inactive”. Consider `Cc1cc(SC2=C(O)C[C@@](CCc3ccc(N)cc3)(C(C)C)OC2=O)c(C(C)(C)C)cc1CO`, for which the Potency result was “inactive”. `CCCCC(CC)CN1C(=O)C2C3C=CC(C3)C2C1=O` (stereo not given): the Potency entry was “inactive”. For the compound `NCCS`, the Potency result is “inactive”. For the compound `O=S1(=O)CC(Cl)(Cl)C(Cl)(Cl)C1`, the Potency entry was “inactive”.

For `CN1CCN(C2Cc3ccccc3Sc3ccc(Cl)cc32)CC1` (stereo not given), the Potency entry was “inactive”. With `CCOC(=O)C1=NN(c2ccc(Cl)cc2Cl)C(C)(C(=O)OCC)C1` (stereo not given), the Potency result was “inactive”.
